Test results reported in PubChem BioAssay AID652154 (Broad Institute, 2013).
Where “and” joins values, the source holds several entries; their conditions need not be identical. Equal values may be shown once. Among all 360,000 compounds or so, about 4,200 (1.2%) were called active. What follows is part of a selection rich in actives, with near analogues and random picks from the rest. A number with no mark means an inactive call.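 Rule for the calls: active = mean replicate inhibition at least 60% with every replicate also reaching 60%; inconclusive = only one of the two criteria is met; inactive = mean below 60% and not all replicates reaching 60%.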

Assay: inhibitors of PAX8-driven TPO luciferase reporter, primary screen, RMG-I cells, single concentration (AID 652154);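 note: luciferase light reporting Pax8 driven TPO promoter activity; plate controls were median of neutral control wells for no effect and mitoxantrone controls for full effect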
Conditions: SteadyGlo, 24 h, at 12.6 µM, stronger effect = higher value

Row | Structure (SMILES) | inhibition
1 | COc1cccc(S(=O)(=O)N2CCCCN3[C@H](CO)[C@H](c4ccc(C#CC5CC5)cc4)[C@H]3C2)c1 | 12.2%
2 | O=C(N[C@H]1CC[C@H](CCn2cc(C3(O)CCCC3)nn2)O[C@H]1CO)C1CC1 | 13.3%
3 | O=C(C[C@@H]1CC[C@@H]2[C@H](COC[C@@H](O)CN2Cc2cc(F)cc(F)c2)O1)NCc1cccc(F)c1 | 16%
4 | O=C(COC(=O)/C=C/c1cccc(Cl)c1)NCc1cccs1 | 6.69%
5 | CCOC(=O)c1ccc(NC(=O)c2nc[nH]c2C(=O)N[C@@H](CCCCNC(=O)OC(C)(C)C)C(=O)OC(C)(C)C)cc1 | 11.1%
6 | COc1ccc(NC(=O)Nc2ccc3c(c2)C(=O)N([C@@H](C)CO)C[C@H](C)[C@H](CN(C)Cc2ccc(C(F)(F)F)cc2)OCCCC[C@H](C)O3)cc1 | 71.6% (active)
7 | Cc1ccc(-c2ccc3c(c2)O[C@H](CN(C)C(=O)CC2CC2)[C@@H](C)CN([C@H](C)CO)S3(=O)=O)cc1 | 11.8%
8 | O=C(Nc1ccc2c(c1)OCO2)N[C@@H]1CC[C@H](CC(=O)N2CCN(c3ccccc3)CC2)O[C@@H]1CO | -5.75%
9 | N#Cc1c(NC(=O)CCCl)sc2c1CCCCC2 | 60.9% (active)
10 | C/C(=N\NC(=O)c1cccc(N2CCCC2=O)c1)c1ccc(N)cc1 | -0.282%
11 | COCC(=O)N(C)C[C@@H]1Oc2cc(C#Cc3cccnc3)ccc2S(=O)(=O)N([C@H](C)CO)C[C@H]1C | 6.54%
12 | O=C(Nc1ccc(F)cc1)N1CCCCN2[C@H](CO)[C@H](c3ccc(C#Cc4ccccc4)cc3)[C@H]2C1 | 38%
13 | Cc1ccc(NC(=O)O/N=C/c2cccc([N+](=O)[O-])c2)cc1 | -64.7%
14 | C=CCC[C@H](Cc1ccc(F)cc1)C(=O)OC[C@H](C)NC(=O)[C@H](CC=C)CC(=O)N(CCO)Cc1ccccc1 | 23.7%
15 | COc1ccc(CN2C(=O)C(CC(=O)NCCCCc3ccccc3)CC(C(=O)N3CCOCC3)=C2C)cc1 (stereo unspecified) | 91.4% (active)
16 | CCc1cccc(NC(=O)O[C@H]2[C@H](OC(=O)Nc3ccccc3-c3ccccc3)[C@H](OC(=O)Nc3ccccc3-c3ccccc3)[C@@H](OC)O[C@@H]2CO)c1 | 43.4%
17 | CCCN1C[C@@H](C)[C@@H](OC)CN(C)C(=O)c2ccc(NC(=O)c3ccc(F)cc3)cc2OC[C@@H]1C | -1.32%
18 | C/C=C/c1ccc([C@@H]2[C@H](CO)N(CC3CCCC3)C23CN(C(=O)CC)C3)cc1 | 18.8%
19 | Brc1ccc(COCCc2cn(Cc3ccccc3)c3ccccc23)cc1 | -11.9%

Row | Structure (SMILES) | inhibition
20 | Cn1c(=O)c2c(-c3cccc(Br)c3)c(C#N)c(N)nc2n(C)c1=O | 4.92%
21 | C[C@@H]1CCCCO[C@H](CN(C)CC2CC2)[C@@H](C)CN([C@H](C)CO)C(=O)c2cc(NC(=O)Nc3ccc(F)cc3)ccc2O1 | 2.41%
22 | CCCC#Cc1ccc2c(c1)O[C@H](CN(C)C(=O)CC)[C@@H](C)CN([C@H](C)CO)S2(=O)=O | -14.1%
23 | COc1ccc(NC(=O)N(C)C[C@H]2Oc3ccc(N(C)C)cc3C(=O)N([C@@H](C)CO)C[C@H]2C)cc1 | -20.3%
24 | CCN(CC)C(=O)C1=C(C)N(Cc2ccc(OC)cc2)C(=O)C(CC(=O)NCCCCc2ccccc2)C1 (stereo unspecified) | 8.41%
25 | COc1cccc(S(=O)(=O)N[C@@H]2CC[C@H](CCNC(=O)Cc3ccncc3)O[C@@H]2CO)c1 | -23.7%
26 | C[C@@H]1CCCCO[C@@H](CN(C)C(=O)NC2CCCCC2)[C@H](C)CN([C@H](C)CO)C(=O)c2cc(NS(=O)(=O)c3ccc(Cl)cc3)ccc2O1 | 89.7% (active)
27 | Cc1cccc(NC(=O)CCN2CC(C)CC(C)C2)c1 (stereo unspecified) | 2.21%
28 | C[C@H](CO)N1C[C@H](C)[C@H](CN(C)C(=O)Nc2ccc3c(c2)OCO3)Oc2cc(C#Cc3ccncc3)ccc2S1(=O)=O | 72.2% (active)
29 | COc1ccc(/C(N)=N/OC(=O)Cc2ccccc2)cc1 | -143%
30 | C[C@@H]1CCCCO[C@@H](CN(C)S(=O)(=O)c2cccs2)[C@@H](C)CN([C@@H](C)CO)C(=O)c2cc(NS(=O)(=O)c3ccc(F)cc3)ccc2O1 | 32%
31 | N#Cc1c(NC(=O)C2CC(Cl)=CCC2C(=O)O)sc2c1CCCCC2 (stereo unspecified) | -9.86%
32 | CN1C(=O)c2cc(NC(=O)c3cscn3)ccc2OC[C@@H]2O[C@H](CC(=O)N3CCCCC3)CC[C@H]21 | -16.1%
33 | Cc1cccc(NC(=O)c2nc(S(=O)(=O)Cc3ccccc3)ncc2Cl)c1 | 64.5% (active)
34 | COc1ccc(S(=O)(=O)N(C)C[C@H]2OCCCC[C@@H](C)Oc3ccc(NS(=O)(=O)c4ccc(C)cc4)cc3C(=O)N([C@@H](C)CO)C[C@@H]2C)cc1 | 36.3%
35 | COc1ccccc1NC(=O)N1[C@@H]2CNC[C@H]1C2c1ccc(-c2ccccc2C)cc1 (stereo partly specified) | -13.6%
36 | CC(C)NC(=O)Nc1ccc2c(c1)C(=O)N([C@H](C)CO)C[C@H](C)[C@@H](CN(C)Cc1ccc(C(F)(F)F)cc1)OCCCC[C@@H](C)O2 | -13.6% and 26.1%
37 | C[C@@H]1ON(C)[C@H]2C[C@H]3c4cc(N5CCOCC5)ccc4CCN3C[C@@H]12 | -4.88%
